Records with an inconclusive call do not appear. Active and inactive are the calls of the source. Unless noted, calls follow the shape of the full dose curve.
Legend:
[1] = molecular target: Thyrotropin receptor (Homo sapiens) (UniProt P16473); assay: qHTS assay to identify small molecule agonists of the thyroid stimulating hormone receptor (TSHR) signaling pathway (AID 1224843); also: nearly all actives have a fitted effect of over 45% in size
Procedure, shortened: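 Agonist activity read as cAMP rise via d2/cryptate HTRF competition, 1 h room-temperature detection, in HEK293 cells expressing TSHR. Fifteen-point titrations, each run in triplicate, with a 30 min room-temperature incubation beforehand.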

[2] = qHTS assay to identify small molecule agonists of the hypoxia (HIF-1) signaling pathway - cell viability counter screen (AID 1224844); also: nearly all actives have a fitted effect of over 50% in size
Procedure, shortened: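 HRE-bla ME-180; 0.5% dFBS; cpd 17 h, 37C, 5% CO2; CellTiter-Glo lum., 30 min RT, post-FRET read, same wells.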

[3] = qHTS assay to identify small molecule agonists of H2AX (AID 1224845; active = well fitted activation curve with a large enough effect in the signal ratio in the repeat runs, not every such curve was filed as active; the % refers to the signal ratio)
Procedure, shortened: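 Phospho-H2AX Ser139 measured by HTRF (ex 320 nm; em 665 and 620 nm) after 24 hr antibody incubation. Compounds, 15 concentrations, 0.76% DMSO, were applied to CHO-K1 cells for 3hr at 37C before lysis.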

[4] = qHTS assay to identify small molecule agonists of the hypoxia (HIF-1) signaling pathway (AID 1224846; active = well fitted activation curve with a large enough effect in the signal ratio in the repeat runs, not every such curve was filed as active; the % refers to the signal ratio)
Procedure, shortened: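 Reporter induction in HRE-bla ME-180 cells is taken as agonism: cells sit 5 hrs after plating, receive compounds or DMSO only, incubate 17 hrs at 37C under 5% CO2, and are loaded with CCF4-AM for beta-lactamase FRET measurement.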

[5] = qHTS assay to identify small molecule agonists of H2AX - cell viability counter screen (AID 1224847); also: top concentration of the series differs between compounds; nearly all actives have a fitted effect of over 30% in size
Procedure, shortened: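 Read-out: CellTiter-Glo luminescence, 30 min RT. Cells: wild-type CHO-K1, 1000/well, 10% FBS, plated overnight at 37C. Treatment: 15 concentrations, 3 hr, 37C, 0.76% DMSO.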

[6] = qHTS assay to identify small molecule antagonists of the estrogen related receptor (ERR) signaling pathway from Tox21 library (AID 1224848; active = well fitted curve in the direction sought with a large enough effect in the repeat runs; an effect the other way counts as inactive or inconclusive; also: nearly all actives have a fitted effect of over 50% in size)
Procedure, shortened: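 Luciferase luminescence (ONE-Glo, 30 min room temperature) was the read-out. Cells of the NTP-supplied ERR line, 2,000 per well, were given 6 h at 37 C before compound addition in DMSO and 18 h exposure at 37 C.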

[7] = qHTS assay to identify small molecule agonists of the estrogen related receptor (ERR) signaling pathway from Tox21 library (AID 1224849); details: ERR reporter cell line, ONE-Glo luciferase, 18 h; at 92.4 µM (top of the series) unless noted; also: nearly all actives have a fitted effect of over 15% in size
Procedure, shortened: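 Tox21 compounds tested for ERR agonism in an NTP reporter cell line: 18 h treatment at 37 C, then ONE-Glo luminescence.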

[8] = qHTS RealTime-Glo MT Cell Viability Assay in HepG2 cells - 24 hour (AID 1224867; active = well fitted curve in the direction sought with a large enough effect in the repeat runs; an effect the other way counts as inactive or inconclusive; also: nearly all actives have a fitted effect of over 50% in size)
Procedure, shortened: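 qHTS, HepG2, 600 cells/well, RealTime-Glo (NanoLuc + prosubstrate) added with cells; 5 h preincubation; DMSO compound addition; 37 C; luminescence at 0/8/16/24/32/40 h.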

[9] = qHTS RealTime-Glo MT Cell Viability Assay in HEK293 cells - 32 hour (AID 1224868; active = well fitted curve in the direction sought with a large enough effect in the repeat runs; an effect the other way counts as inactive or inconclusive; also: top concentration of the series differs between compounds; nearly all actives have a fitted effect of over 50% in size)
Procedure, shortened: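 Assay medium contained NanoLuc luciferase plus cell-permeant prosubstrate, added with HEK293 cells at 600 cells/well. After 5 h at 37 C/5% CO2 compounds were added; plates stayed at 37 C for 40 h with serial luminescence reads.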

[10] = A CellTox Green Cytotoxicity Assay to monitor cytotoxicity in HEK293 cells - 0 hour (AID 1224869; active = well fitted curve in the direction sought with a large enough effect in the repeat runs; an effect the other way counts as inactive or inconclusive; also: nearly all actives have a fitted effect of over 50% in size)
Procedure, shortened: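 Tox21 screen in HEK293: membrane-impermeant cyanine dye fluoresces on binding dead-cell DNA; compound pinned 5 h post-seeding, plates held at 37 C, signal read repeatedly through 40 h.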
% is scaled to controls: 0 for no effect and ±100 for the full control effect.

Sequence of Thyrotropin receptor (Homo sapiens) (P16473 whole entry, looked up): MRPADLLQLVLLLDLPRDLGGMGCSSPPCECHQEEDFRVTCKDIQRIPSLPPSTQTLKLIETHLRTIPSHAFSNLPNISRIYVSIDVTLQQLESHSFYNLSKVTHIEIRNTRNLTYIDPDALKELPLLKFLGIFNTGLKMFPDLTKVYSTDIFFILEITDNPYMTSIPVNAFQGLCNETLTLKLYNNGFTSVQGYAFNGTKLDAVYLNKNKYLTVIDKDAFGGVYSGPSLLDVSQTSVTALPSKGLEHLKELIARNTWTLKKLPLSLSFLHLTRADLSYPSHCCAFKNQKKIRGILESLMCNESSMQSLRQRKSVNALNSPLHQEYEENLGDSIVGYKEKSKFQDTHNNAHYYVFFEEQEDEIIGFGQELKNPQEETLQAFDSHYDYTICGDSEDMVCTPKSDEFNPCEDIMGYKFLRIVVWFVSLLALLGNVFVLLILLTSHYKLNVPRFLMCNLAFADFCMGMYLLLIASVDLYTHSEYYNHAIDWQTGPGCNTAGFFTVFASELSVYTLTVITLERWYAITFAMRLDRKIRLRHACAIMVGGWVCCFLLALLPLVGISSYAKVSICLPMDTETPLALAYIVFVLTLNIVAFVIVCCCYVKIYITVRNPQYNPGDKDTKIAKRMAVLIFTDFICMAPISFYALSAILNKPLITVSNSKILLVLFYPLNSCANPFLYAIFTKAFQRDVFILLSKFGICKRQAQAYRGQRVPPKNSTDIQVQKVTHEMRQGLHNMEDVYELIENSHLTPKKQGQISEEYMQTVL

CCCCc1ccc2cccc(S(=O)(=O)O)c2c1
inactive: outcome [1] | Potency [2] | outcome [3] | outcome [4] | Potency [5] | Potency [6] | activity change, positive = activation [7] -0.296% | outcome [8] | Potency [9]

Cc1ccccc1Br
inactive: outcome [1] | Potency [2] | outcome [3] | outcome [4] | Potency [5] | Potency [6] | activity change, positive = activation [7] -0.692% | Potency [9]

CC(C)COC(=O)C(C)C
inactive: outcome [1] | Potency [2] | outcome [3] | outcome [4] | Potency [5] | Potency [6] | activity change, positive = activation [7] 8.11% | outcome [8] | Potency [9] | Potency [10]

O=S(=O)(O)c1ccccc1O
inactive: outcome [1] | Potency [2] | outcome [3] | outcome [4] | Potency [5] | Potency [6] | activity change, positive = activation [7] -0.0376% | outcome [8] | Potency [9] | Potency [10]

C=C(C)[C@@H]1CCC2=CC(=O)C[C@@H](C)[C@]2(C)C1
inactive: outcome [1] | Potency [2] | outcome [3] | outcome [4] | Potency [5] | Potency [6] | activity change, positive = activation [7] -3.73% | outcome [8] | Potency [9] | Potency [10]

CCCCCCCCC=O
inactive: outcome [1] | Potency [2] | outcome [3] | outcome [4] | Potency [5] | Potency [6] | activity change, positive = activation [7] -1.48% | outcome [8] | Potency [9]

COC[C@H](c1ccc(C(F)(F)F)cc1)N1CCN(C2(C)CCN(C(=O)c3c(C)ncnc3C)CC2)C[C@H]1C
inactive: outcome [1] | Potency [2] | outcome [3] | outcome [4] | Potency [5] | Potency [6] | activity change, positive = activation [7] -5.81% [at 42.5 µM] | outcome [8] | Potency [9]

CN(C)N=Nc1ccccc1
inactive: outcome [1] | Potency [2] | outcome [3] | outcome [4] | Potency [5] | Potency [6] | activity change, positive = activation [7] 9.49% | outcome [8] | Potency [9] | Potency [10]

CC(C=O)Cc1ccc(C(C)C)cc1 (stereo unspecified)
inactive: outcome [1] | Potency [2] | outcome [3] | outcome [4] | Potency [5] | outcome [8] | Potency [9]

COc1ccc2cc(C=O)ccc2c1
inactive: outcome [1] | Potency [2] | outcome [3] | outcome [4] | Potency [5] | Potency [6] | activity change, positive = activation [7] 3.74% [at 42.5 µM] | outcome [8] | Potency [9] | Potency [10]

N#CCc1ccccc1[N+](=O)[O-]
inactive: outcome [1] | Potency [2] | outcome [3] | outcome [4] | Potency [5] | outcome [8] | Potency [9] | Potency [10]

O=C(O)c1cccc(C(=O)O)n1
inactive: outcome [1] | Potency [2] | outcome [3] | outcome [4] | Potency [5] | Potency [6] | activity change, positive = activation [7] 2.2% | outcome [8] | Potency [9] | Potency [10]

CC(C)(O)Cc1ccccc1
inactive: outcome [1] | Potency [2] | outcome [3] | outcome [4] | Potency [5] | Potency [6] | activity change, positive = activation [7] -2.35% | outcome [8] | Potency [10]

Cc1ncc(CSSCc2cnc(C)c(O)c2CO)c(CO)c1O
inactive: outcome [1] | Potency [2] | outcome [3] | outcome [4] | Potency [5] | Potency [6] | activity change, positive = activation [7] 0.477% [at 42.5 µM] | outcome [8] | Potency [9]

CCCCCCC(CCCCCCCCCCC(=O)OCC(COC(C)=O)OC(C)=O)OC(C)=O (stereo unspecified)
inactive: outcome [1] | Potency [2] | outcome [3] | outcome [4] | Potency [5] | outcome [8] | Potency [9] | Potency [10]

COc1ccc(COC=O)cc1
inactive: outcome [1] | Potency [2] | outcome [3] | outcome [4] | Potency [6] | activity change, positive = activation [7] -0.945% | outcome [8] | Potency [9]

NC(=O)c1ncn([C@@H]2O[C@H](CO)[C@@H](O)[C@H]2O)c1N
inactive: outcome [1] | Potency [2] | outcome [3] | outcome [4] | Potency [5] | Potency [9]

CCCCCOC(=O)Nc1nc(=O)n([C@@H]2O[C@H](C)[C@@H](O)[C@H]2O)cc1F
inactive: outcome [1] | Potency [2] | outcome [3] | outcome [4] | Potency [5] | outcome [8] | Potency [10]

Cc1ccccc1C(=O)O
inactive: outcome [1] | Potency [2] | outcome [3] | outcome [4] | Potency [5] | outcome [8] | Potency [9] | Potency [10]

c1ccc2cnncc2c1
inactive: outcome [1] | Potency [2] | outcome [3] | outcome [4] | Potency [6] | activity change, positive = activation [7] -2.66%

O=C(O)c1ccccc1-c1ccc(C(F)(F)F)cc1
inactive: outcome [1] | Potency [2] | outcome [3] | outcome [4] | Potency [5] | outcome [8] | Potency [9] | Potency [10]

CO[Si](CCCNCCC[Si](OC)(OC)OC)(OC)OC
inactive: outcome [1] | Potency [2] | outcome [3] | outcome [4] | Potency [5] | outcome [8] | Potency [9] | Potency [10]

CCC(C)(C)C1CCC(OC)CC1 (stereo unspecified)
inactive: outcome [1] | Potency [2] | outcome [3] | outcome [4] | Potency [6] | activity change, positive = activation [7] -1.91% | outcome [8] | Potency [9] | Potency [10]

CC(C)N1C(=O)c2ccccc2C1=O
inactive: outcome [1] | Potency [2] | outcome [3] | outcome [4] | Potency [5] | Potency [9] | Potency [10]

CCCCC=O
inactive: outcome [1] | Potency [2] | outcome [3] | outcome [4] | Potency [5] | outcome [8] | Potency [9] | Potency [10]
